Test [1] is described as follows: qHTS assay to identify small molecule antagonists of the thyroid receptor (TR) signaling pathway - cell viability counter screen (AID 743064). Also: nearly all actives have a fitted effect of over 50% in size. Also: potency is read from the fitted curve at half-maximal effect. Put shortly:
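In rat pituitary GH3.TRE-Luc reporter cells co-exposed to compound and 1 nM T3 for 23.5 h, cytotoxicity was assessed with CellTiter-Fluor in the same wells, read by fluorescence.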

The nature of test [2]: qHTS assay to identify small molecule antagonists of the thyroid receptor (TR) signaling pathway (AID 743065). Also: nearly all actives have a fitted effect of over 55% in size. Also: potency is read from the fitted curve at half-maximal effect. Put shortly:
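GH3.TRE-Luc rat pituitary cells (two TREs driving luciferase) were dosed with compound, then stimulated with 1 nM T3 (final) for 23.5 h at 37 C. ONE-Glo luminescence was the read-out, with CellTiter-Fluor fluorescence as the cytotoxicity counter-screen.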

Test [3] deals with thyroid hormone receptor (rat, GH3 cells). Description: qHTS assay to identify small molecule agonists of the thyroid receptor (TR) signaling pathway (AID 743066; calls by dose curve).
Test [4] deals with Estrogen receptor (Homo sapiens) (UniProt P03372). Kind of test: qHTS assay to identify small molecule antagonists of the estrogen receptor alpha (ER-alpha) signaling pathway (AID 743069; active = well fitted curve in the direction sought with a large enough effect in the signal ratio in the repeat runs, not every such curve was filed as active; the % refers to the signal ratio; also: potency is read from the fitted curve at half-maximal effect). Put shortly:
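In this cell-based reporter format, GripTite HEK293 cells harbouring ER-alpha-UAS-bla were grown overnight with 2% charcoal-stripped FBS, dosed with DMSO-dissolved compounds, then challenged with 17beta-estradiol. After 18 hr at 37C, beta-lactamase activity was detected by FRET fluorescence.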

Test [5] in a line: qHTS assay to identify small molecule antagonists of the estrogen receptor alpha (ER-alpha) signaling pathway - cell viability counter screen (AID 743074; calls by dose curve; also: nearly all actives have a fitted effect of over 45% in size).
For test [6], the target named is Estrogen receptor (Homo sapiens) (UniProt P03372). Description: qHTS assay to identify small molecule agonists of the estrogen receptor alpha (ER-alpha) signaling pathway (AID 743075; calls by dose curve).
Test [7] has the same target. Kind of test: qHTS assay to identify small molecule agonists of the estrogen receptor alpha (ER-alpha) signaling pathway using the BG1 cell line (AID 743079). Also: nearly all actives have a fitted effect of over 20% in size. Also: potency is read from the fitted curve at half-maximal effect.
Test [8] is described as follows: qHTS assay to identify small molecule antagonists of the estrogen receptor alpha (ER-alpha) signaling pathway using the BG1 cell line (AID 743080; calls by dose curve;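 also: BG1 cells stimulated with 17beta-estradiol alongside compound; nearly all actives have a fitted effect of over 25% in size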; also: potency is read from the fitted curve at half-maximal effect). Put shortly: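 BG1-Luc-4E2 cells (endogenous full-length ER-alpha, 4xERE luciferase) hormone-starved 5 days in charcoal-stripped FBS, plated 4,000/well for 24 h, then compound plus 17beta-estradiol for 21.5 h at 37 C; ONE-Glo luminescence read.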

Test [9] is described as follows: qHTS assay to identify small molecule antagonists of the estrogen receptor alpha (ER-alpha) signaling pathway using the BG1 cell line - cell viability counter screen (AID 743081).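 Also: compound given together with 17beta-estradiol as the ER stimulus; series mostly up to about 70 µM; nearly all actives have a fitted effect of over 45% in size.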
The target of a further test is Aromatase (Homo sapiens) (UniProt P11511). Kind of test: qHTS assay to identify aromatase inhibitors (AID 743083). Also: series mostly up to about 70 µM; nearly all actives have a fitted effect of over 55% in size.
The nature of test [10]: qHTS assay to identify aromatase inhibitors - cell viability counter screen (AID 743084).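 Also: cells stimulated with testosterone during compound exposure; nearly all actives have a fitted effect of over 55% in size.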
A short description of test [11]: qHTS assay to identify small molecule that activate the aryl hydrocarbon receptor (AhR) signaling pathway - cell viability counter screen (AID 743086).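 Also: HepG2 liver cells carrying the AhR DRE luciferase reporter; series mostly up to about 70 µM; nearly all actives have a fitted effect of over 45% in size.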 Put shortly:
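HepG2-AhR-luc (HG2L7.5c1) cells, 4000/well, treated 24 h at 37 C with compound; viability measured as CellTiter-Fluor fluorescence after 30 min in the same wells as the luciferase read.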

The target of test [12] is Peroxisome proliferator-activated receptor gamma (Homo sapiens) (UniProt P37231). Kind of test: qHTS assay to identify small molecule agonists of the peroxisome proliferator-activated receptor gamma (PPARg) signaling pathway (AID 743094; active = well fitted activation curve with a large enough effect in the signal ratio in the repeat runs, not every such curve was filed as active; the % refers to the signal ratio). Put shortly: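 Cell-based bla reporter, HEK293H background, PPARg-driven UAS. Pre-incubation 5 h, 37C, 5% CO2. Compound 17 h, 37C. Substrate 1 h RT; fluorescence.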

For test [13] the target is unchanged. Description: qHTS assay to identify small molecule antagonists of the peroxisome proliferator-activated receptor gamma (PPARg) signaling pathway (AID 743191; calls by dose curve; also: series mostly up to about 63 µM; nearly all actives have a fitted effect of over 30% in size). Put shortly: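 GeneBLAzer PPARg UAS-bla HEK293H cells, 5 h post-plating, exposed to compounds 17 h at 37C. LiveBLAzer B/G FRET substrate added for 1 h at room temperature; beta-lactamase reporter read by fluorescence intensity.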

Test [14] in a line: qHTS assay to identify small molecule antagonists of the peroxisome proliferator-activated receptor gamma (PPARg) signaling pathway - cell viability counter screen (AID 743194). Also: nearly all actives have a fitted effect of over 55% in size. Put shortly:
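Cytotoxicity counter screen in PPARg-bla HEK293H cells, same wells as reporter assay. Compounds plus 50 nM rosiglitazone (final) for 17 h at 37 C, then viability read by CellTiter-Glo luminescence.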

A short description of test [15]: qHTS assay for small molecule agonists of the antioxidant response element (ARE) signaling pathway - cell viability counter screen (AID 743203; calls by dose curve; also: nearly all actives have a fitted effect of over 55% in size). Put shortly:
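Measured in the same wells as the beta-lactamase ARE reporter, this read-out is CellTiter-Glo luminescence from HepG2 ARE-bla cells given compounds for 16 hrs.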

A short description of test [16]: qHTS assay for small molecule activators of the heat shock response signaling pathway - cell viability counter screen (AID 743209). Also: nearly all actives have a fitted effect of over 50% in size. Put shortly:
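Same-well multiplex: after 2.5 h room-temperature incubation with LiveBLAzer B/G substrate and fluorescence reading, CellTiter-Glo reagent was added to HSE-bla HeLa cells that had received compound for 5 h at 37 C; luminescence read after 30 min.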

Test [17] in a line: qHTS assay for small molecule activators of the heat shock response signaling pathway (AID 743210; active = well fitted activation curve with a large enough effect in the signal ratio in the repeat runs, with a control signal flat, not every such curve was filed as active; the % refers to the signal ratio;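 also: HeLa cells with beta-lactamase reporter driven by heat shock elements; series mostly up to about 63 µM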). Put shortly: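 Following overnight attachment, HSE-bla HeLa cells received test compounds for 5 h at 37 C; beta-lactamase activity was then detected via FRET substrate fluorescence.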
Test [18] has as its target Aryl hydrocarbon receptor (Homo sapiens) (UniProt P35869). Description: qHTS assay to identify small molecule that activate the aryl hydrocarbon receptor (AhR) signaling pathway (AID 743085). Also: nearly all actives have a fitted effect of over 15% in size. Also: potency is read from the fitted curve at half-maximal effect.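 As to activation: HG2L7.5c1 human HepG2 liver cells with stably integrated DRE-driven firefly reporter; series mostly up to about 70 µM.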 Put shortly:
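AhR agonist activity is inferred from enhanced light output of a DRE-controlled firefly luciferase reporter in HepG2 cells, measured with ONE-Glo following 24 h treatment at 37C.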

A short description of test [19]: qHTS assay for small molecule agonists of the antioxidant response element (ARE) signaling pathway (AID 743202; active = well fitted activation curve with a large enough effect in the signal ratio in the repeat runs, not every such curve was filed as active; the % refers to the signal ratio; also: potency is read from the fitted curve at half-maximal effect). Put shortly:
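HepG2 ARE-bla cells; 16 h treatment at 37 C; FRET-based beta-lactamase fluorescence read after 2 h substrate incubation at room temperature.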

SMILES strings stand for the structures. “And” between values parts separate entries of the source, which are not always exact repeats. Equal entries are not always repeated. Results filed as inconclusive are left out. Some structures have more than one record in an assay (separate samples or runs), and their calls can disagree. The source made the active and inactive calls. Unless noted, calls follow the shape of the dose curve; as a rule, active = well fitted curve in the direction sought with a large enough effect in the repeat runs; inconclusive = weak or mixed curves; inactive = no such curve, though single readings can be large; an effect the other way counts as inactive or inconclusive.

Sequence of Estrogen receptor (Homo sapiens) (P03372 whole entry, looked up): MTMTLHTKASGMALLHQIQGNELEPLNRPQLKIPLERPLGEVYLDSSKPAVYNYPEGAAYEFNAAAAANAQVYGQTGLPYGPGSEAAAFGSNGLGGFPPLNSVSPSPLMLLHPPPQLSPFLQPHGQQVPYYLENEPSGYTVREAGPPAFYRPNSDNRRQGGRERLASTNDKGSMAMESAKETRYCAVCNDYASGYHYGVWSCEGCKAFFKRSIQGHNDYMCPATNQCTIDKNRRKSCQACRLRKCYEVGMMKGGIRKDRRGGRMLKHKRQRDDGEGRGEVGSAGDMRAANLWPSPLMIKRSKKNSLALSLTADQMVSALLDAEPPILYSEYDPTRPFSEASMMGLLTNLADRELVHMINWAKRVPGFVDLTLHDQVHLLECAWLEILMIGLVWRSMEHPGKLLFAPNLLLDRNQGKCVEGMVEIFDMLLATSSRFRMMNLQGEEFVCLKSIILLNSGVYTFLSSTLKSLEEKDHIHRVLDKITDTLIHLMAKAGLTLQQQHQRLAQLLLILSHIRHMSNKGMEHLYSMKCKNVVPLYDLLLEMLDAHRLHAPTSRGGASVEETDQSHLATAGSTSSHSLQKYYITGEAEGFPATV
Sequence of Peroxisome proliferator-activated receptor gamma (Homo sapiens) (P37231 whole entry, looked up): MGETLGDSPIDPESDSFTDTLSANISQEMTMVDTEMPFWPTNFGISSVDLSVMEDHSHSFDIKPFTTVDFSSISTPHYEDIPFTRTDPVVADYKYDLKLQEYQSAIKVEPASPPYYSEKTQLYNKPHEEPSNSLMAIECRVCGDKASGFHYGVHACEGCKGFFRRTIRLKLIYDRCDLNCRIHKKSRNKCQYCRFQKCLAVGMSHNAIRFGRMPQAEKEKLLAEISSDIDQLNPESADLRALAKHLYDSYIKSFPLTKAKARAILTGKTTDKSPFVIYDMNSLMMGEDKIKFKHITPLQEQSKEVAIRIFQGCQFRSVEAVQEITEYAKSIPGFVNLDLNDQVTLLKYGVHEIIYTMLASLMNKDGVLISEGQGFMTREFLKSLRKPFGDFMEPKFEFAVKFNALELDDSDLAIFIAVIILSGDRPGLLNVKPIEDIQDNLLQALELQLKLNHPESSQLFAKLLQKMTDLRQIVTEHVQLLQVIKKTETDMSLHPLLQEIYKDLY
Sequence of Aryl hydrocarbon receptor (Homo sapiens) (P35869 whole entry, looked up): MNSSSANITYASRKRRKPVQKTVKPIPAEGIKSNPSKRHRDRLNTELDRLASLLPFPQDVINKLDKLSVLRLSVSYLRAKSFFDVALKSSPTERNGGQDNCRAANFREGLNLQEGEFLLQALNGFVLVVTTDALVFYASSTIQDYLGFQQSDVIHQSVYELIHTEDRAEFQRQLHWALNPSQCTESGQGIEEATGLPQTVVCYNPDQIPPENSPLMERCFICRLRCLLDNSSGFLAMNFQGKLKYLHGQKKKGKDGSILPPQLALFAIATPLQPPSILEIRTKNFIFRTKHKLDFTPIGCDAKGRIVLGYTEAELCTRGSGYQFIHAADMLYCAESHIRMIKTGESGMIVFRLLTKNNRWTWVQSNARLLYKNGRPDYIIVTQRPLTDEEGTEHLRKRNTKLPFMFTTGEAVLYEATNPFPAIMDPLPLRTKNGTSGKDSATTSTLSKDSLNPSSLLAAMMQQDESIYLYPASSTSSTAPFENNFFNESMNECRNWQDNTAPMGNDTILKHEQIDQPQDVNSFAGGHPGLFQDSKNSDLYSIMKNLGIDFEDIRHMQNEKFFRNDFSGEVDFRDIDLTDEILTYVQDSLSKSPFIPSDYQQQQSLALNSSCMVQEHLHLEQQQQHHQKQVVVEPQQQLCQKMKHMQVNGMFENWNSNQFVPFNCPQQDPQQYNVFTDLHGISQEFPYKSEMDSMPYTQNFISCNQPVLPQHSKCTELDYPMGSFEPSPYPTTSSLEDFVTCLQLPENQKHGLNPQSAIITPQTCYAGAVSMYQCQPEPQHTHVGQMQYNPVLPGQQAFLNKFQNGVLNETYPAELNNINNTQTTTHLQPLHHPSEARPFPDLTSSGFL
Sequence of Aromatase (Homo sapiens) (P11511 whole entry, looked up): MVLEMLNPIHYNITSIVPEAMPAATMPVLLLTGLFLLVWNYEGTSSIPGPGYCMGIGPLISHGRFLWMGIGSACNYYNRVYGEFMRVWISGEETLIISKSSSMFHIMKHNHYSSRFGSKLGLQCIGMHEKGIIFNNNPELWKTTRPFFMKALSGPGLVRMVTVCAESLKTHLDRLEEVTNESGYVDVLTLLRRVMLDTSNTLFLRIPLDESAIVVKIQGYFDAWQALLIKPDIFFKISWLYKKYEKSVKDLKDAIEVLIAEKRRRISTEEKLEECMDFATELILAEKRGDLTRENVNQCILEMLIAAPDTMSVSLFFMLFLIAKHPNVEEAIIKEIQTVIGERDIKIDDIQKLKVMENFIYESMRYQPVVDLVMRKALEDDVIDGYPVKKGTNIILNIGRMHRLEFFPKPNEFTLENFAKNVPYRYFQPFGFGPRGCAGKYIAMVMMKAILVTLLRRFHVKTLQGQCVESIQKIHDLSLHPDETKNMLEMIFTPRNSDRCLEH

As to `COc1cc2c(c(OC)c1OC)-c1ccc(OC)c(=O)cc1[C@@H](NC(C)=O)CC2`, the Potency in test [1] was 1.19 µM (active) and 172 nM (active); in test [2] it was 531 nM (active) and 135 nM (active) and 96.9 nM (active); in test [4], 15.3 nM [inhibitor] (active) and inactive; in test [8], 119 nM (active) and 42.7 nM (active) and 86.3 nM (active). Also, the compound was classed as inactive in test [3], in [5], in test [16] and in [17]. The Potency entry (in test [6]; in test [7]; in [9]; in the test with Aromatase (Homo sapiens); in test [10]; in [11]) was “inactive” each time. Moreover, the Potency result in [12], in test [13], in test [14] and in [15] was “inactive” in each case.

On to `Nc1cccc(N)c1`, for which the Potency result (in [1]; in test [2]; in test [9]; in the test with Aromatase (Homo sapiens); in [10]; in [11]) was “inactive” in each case. Moreover, the Potency result in test [12], in test [13], in test [14], in test [19] and in test [15] was “inactive” in each case. Moreover, the compound was classed as inactive in [3], in [5], in [16] and in [17]. Further, the Potency in test [18] is 54.4 µM (active).

`CC(C)CC(C)CC(O)CC(C)C` (stereo not drawn): the Potency result (in test [1]; in test [2]; in [9]; in the test with Aromatase (Homo sapiens); in test [10]; in [18]) was “inactive” in each case. In addition, the Potency result in test [11], in test [12], in [13], in test [14], in test [19] and in [15] was “inactive” throughout. For the same compound, the compound was classed as inactive in test [3], in [5], in [16] and in test [17].

For the compound `CC(C)(C)CC(C)(C)c1ccc(O)c(-n2nc3ccccc3n2)c1`, the Potency was 26.6 µM (active) and 30.6 µM (active) in [1]; 21.1 µM (active) and 62 µM (active) and 27.3 µM (active) in test [2]; “inactive and 61.1 µM (active)” in test [8]. Further, the compound was called inactive in test [3], in test [5], in [16] and in test [17]. Besides, the Potency entry (in test [4]; in [6]; in test [7]; in test [9]; in the test with Aromatase (Homo sapiens); in test [10]) was “inactive” throughout. Besides, the Potency result in test [11], in [12], in test [13], in [19] and in test [15] was “inactive” each time.

For the compound `C#C[C@]1(O)CC[C@H]2[C@@H]3CCC4=CC(=O)CC[C@@H]4[C@H]3CC[C@@]21CC`, the Potency result (in test [1]; in test [8]; in test [9]; with Aromatase (Homo sapiens); in test [10]; in [18]) was “inactive” each time. Moreover, the Potency result in test [11], in test [12], in test [13], in test [14] and in [15] was “inactive” throughout. Also, the Potency in [2] was 27.3 µM (active); in test [7] it was 422 nM (active) and 38.6 nM (active) and 386 nM (active); in [19], 48.6 µM (active). Moreover, the call in test [3], in [5] and in [16] was inactive.

Regarding `COCC(C)N` (stereo not drawn), the Potency entry in test [1], in test [2], in test [4], in [6], in [7] and in test [8] was “inactive” throughout. Besides, the Potency result (in test [9]; in the test with Aromatase (Homo sapiens); in [10]; in test [11]; in test [12]; in test [13]) was “inactive” in each case. The Potency result in test [14], in test [19] and in test [15] was “inactive” in each case. Also, the call in test [3], in test [5], in test [16] and in test [17] was inactive.

Take `c1ccc2[nH]c(-c3cscn3)nc2c1`: the Potency entry (in [1]; in test [2]; in test [4]; in [6]; in test [9]; with Aromatase (Homo sapiens)) was “inactive” in each case. For the same compound, the Potency entry in test [10], in test [11], in test [12], in test [13], in [14] and in test [19] was “inactive” throughout. Moreover, the Potency entry in test [15] was “inactive”. In addition, the outcome in [3], in test [5], in [16] and in [17] was inactive. Moreover, the Potency in test [7] was 16.8 µM (active) and 24.5 µM (active) and 9.69 µM (active).

As to `N[C@@H](Cc1c[nH]c2ccccc12)C(=O)O`, the Potency entry (in test [1]; in [2]; in [9]; with Aromatase (Homo sapiens); in test [10]; in test [11]) was “inactive” each time. In addition, the Potency result in [12], in [13], in test [14], in [19] and in [15] was “inactive” each time. Besides, the compound was called inactive in [3], in test [5], in test [16] and in test [17]. Besides, in [18], the Potency is 30.7 µM (active).
